Drawing on PubChem BioAssay, this text covers composite z-score and z-score for 6 molecules.

Assay [1] has as its system Plasmodium falciparum Sir2 (PF13_0152, Sir2A). As to the kind of experiment: Plasmodium falciparum Sir2A binding compounds – biochemical, small-molecule microarray, 635 nm fluorescence, primary screen (AID 1098).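 Note: score merges spot fluorescence intensity with its signal-to-noise ratio.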 As to conditions: fluorescence 635 nm, higher = more signal.
A short description of assay [2]: probe aDKK1 binding to arrayed compounds – biochemical, biotinylated probe, 635/667 nm fluorescence, primary screen (AID 1099).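 Note: score merges 667nm spot fluorescence with signal to noise across triplicate slides.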 To be noted: small-molecule microarray, higher = more signal.
A short description of assay [3]: probe aCHRDL2 binding to arrayed compounds – biochemical, biotinylated probe, 635/667 nm fluorescence, primary screen (AID 1100). To be noted: small-molecule microarray, higher = more signal.
Assay [4] can be described thus: change in splice reporter luminescence, either direction, cell-based, HEK293, spliceosome inhibition project, primary screen (AID 1101).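 Note: HEK293 cells carrying a splicing-competent luciferase reporter gene; test concentration not given here.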 To be noted: HEK293 splicing luciferase reporter, 24 h, higher = more signal, called active from +8 up or from −8 down.
The target of assay [5] is Fibroblast growth factor 10 (Homo sapiens) (UniProt O15520). Description: compounds binding fibroblast growth factor 10 – biochemical, small-molecule microarray, 635 nm fluorescence, primary screen (AID 1102). To be noted: FGF10 binding, fluorescence 635 nm, higher = more signal.
Assay [6] has as its system glycogen synthase kinase-3 (GSK3A per assay name; protocol says GSK3B). Description: compounds binding glycogen synthase kinase-3 – biochemical, small-molecule microarray, 635 nm fluorescence, GSK3A, primary screen (AID 1103). Note: the record names both GSK3A and GSK3B. To be noted: fluorescence 635 nm, higher = more signal.
Assay [7] addresses Epidermal growth factor receptor (Homo sapiens) (UniProt P00533). As to the kind of experiment: compounds binding epidermal growth factor receptor – biochemical, small-molecule microarray, 635 nm fluorescence, primary screen (AID 1104).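 Note: score merges 667 nm emission intensity with spot signal to noise over triplicate slides.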 To be noted: EGFR binding, higher = more signal.
The target of assay [8] is Follistatin-related protein 3 (Homo sapiens) (UniProt O95633). As to the kind of experiment: compounds binding follistatin-related protein 3 – biochemical, small-molecule microarray, 635 nm fluorescence, primary screen (AID 1105).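 Note: score merges emission near 667 nm and signal to noise per printed spot across three slides.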 As to conditions: FSTL3 binding, higher = more signal.
Assay [9] concerns the target Dickkopf-related protein 1 (Homo sapiens) (UniProt O94907). As to the kind of experiment: small molecules binding DKK1 protein – biochemical, small-molecule microarray, 635 nm fluorescence scan, primary screen (AID 1106).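 Note: score merges emission near 667 nm with signal to noise over three replicate slides.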 As to conditions: higher = more signal.
The test system of assay [10] is Inhibin beta A chain (activin A). As to the kind of experiment: small molecules binding activin A – biochemical, small-molecule microarray, 635 nm fluorescence scan, primary screen (AID 1107).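 Note: mouse activin A protein probed at 4.33 µg/mL on printed slides; score merges bound-protein fluorescence near 667 nm with spot signal-to-noise.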 To be noted: INHBA, higher = more signal.
In assay [11] the test system is Human papillomavirus type 1a protein E7 (residues 44-93). Description: small molecules binding HPV E7 44-93 – biochemical, small-molecule microarray, residues 44-93, 635 nm fluorescence, primary screen (AID 1108).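 Note: E7 fragment applied at 1 µg/mL in TBST for 1 h at 4 C; score combines spot fluorescence with its signal to noise ratio.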 As to conditions: fluorescence 635 nm, higher = more signal.
A short description of assay [12]: hepatitis C replication reporter changes, two-sided – Huh7 cells, luciferase reporter, HCV replication inhibitor project, primary screen (AID 1109).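 Note: huh7 hepatoma cells harbouring a luciferase neomycin HCV replicon reporter; luciferase luminescence as measure of HCV replicon replication; test concentration not given here.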 As to conditions: Huh7 HCV replicon luciferase reporter, 48 h; higher = more signal.
Assay [13] deals with Left-right determination factor 2 (Homo sapiens) (UniProt O00292). As to the kind of experiment: small molecules binding LEFTY2 protein – biochemical, small-molecule microarray, 635 nm fluorescence scan, primary screen (AID 1110). To be noted: higher = more signal.
Assay [14] has as its target Calmodulin-1 (Homo sapiens) (UniProt P0DP23). As to the kind of experiment: small molecules binding calmodulin-1 with EGTA – biochemical, small-molecule microarray, Cy5-labelled CALM1, profiling panel (AID 1111).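 Note: labelled calmodulin applied in Tris saline Tween buffer holding calcium plus EGTA and DTT.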 To be noted: Cy5-CALM1 binding fluorescence, higher = more signal.
Assay [15] shares this target. As to the kind of experiment: small molecules binding Ca-loaded calmodulin-1 – biochemical, small-molecule microarray, Cy5-labelled CALM1, plus calcium, artefact control for SMM control-protein annotation, profiling panel (AID 1112).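 Note: score merges spot fluorescence with signal to noise from triplicate slides.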 As to conditions: Cy5-CALM1 binding fluorescence, higher = more signal.
The nature of assay [16]: probe aWnt5a binding to arrayed compounds – biochemical, biotinylated probe, 635/667 nm fluorescence, primary screen (AID 1113).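 Note: score merges 667 nm fluorescence intensity with signal-to-noise per printed feature.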 As to conditions: small-molecule microarray, higher = more signal.
Assay [17] can be described thus: probe aShh binding to arrayed compounds – biochemical, biotinylated probe, 635/667 nm fluorescence, primary screen (AID 1114).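 Note: probe is biotin-labelled aShh protein from a stem cell growth factor screen; measures binding of labelled protein to compounds printed on the slide; score merges feature fluorescence at 667 nm with signal-to-noise.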 As to conditions: small-molecule microarray, higher = more signal.
Assay [18] in a line: probe aNog binding to arrayed compounds – biochemical, biotinylated probe, 635/667 nm fluorescence, primary screen (AID 1115).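 Note: probe is biotinylated aNog protein used at 0.15 µg/mL for 1 h at 4 C; z-score combines 667 nm fluorescence of each spot with its signal to noise.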 As to conditions: small-molecule microarray, higher = more signal.
In assay [19] the target is Torsin-1A-interacting protein 1 (Homo sapiens) (UniProt Q5JTV8). Description: compound microarray binding of lysate hLAP1 – cell lysate, small-molecule microarray, COS7 lysate, 635/667 nm fluorescence, primary screen (AID 1116). To be noted: 635 nm fluorescence, higher = more signal.
Assay [20] concerns the target Alpha-bungarotoxin (Bungarus multicinctus) (UniProt P60615). As to the kind of experiment: compounds binding labelled alpha-BTX control protein – biochemical, small-molecule microarray, Alexa647 label, 635/667 nm fluorescence, artefact control for SMM control protein annotation, profiling panel (AID 1117). As to conditions: alpha-BTX-A647 binding fluorescence, higher = more signal.

Active and inactive are the calls of the source.

Chain of Torsin-1A-interacting protein 1 (Homo sapiens) (Q5JTV8 whole entry, looked up): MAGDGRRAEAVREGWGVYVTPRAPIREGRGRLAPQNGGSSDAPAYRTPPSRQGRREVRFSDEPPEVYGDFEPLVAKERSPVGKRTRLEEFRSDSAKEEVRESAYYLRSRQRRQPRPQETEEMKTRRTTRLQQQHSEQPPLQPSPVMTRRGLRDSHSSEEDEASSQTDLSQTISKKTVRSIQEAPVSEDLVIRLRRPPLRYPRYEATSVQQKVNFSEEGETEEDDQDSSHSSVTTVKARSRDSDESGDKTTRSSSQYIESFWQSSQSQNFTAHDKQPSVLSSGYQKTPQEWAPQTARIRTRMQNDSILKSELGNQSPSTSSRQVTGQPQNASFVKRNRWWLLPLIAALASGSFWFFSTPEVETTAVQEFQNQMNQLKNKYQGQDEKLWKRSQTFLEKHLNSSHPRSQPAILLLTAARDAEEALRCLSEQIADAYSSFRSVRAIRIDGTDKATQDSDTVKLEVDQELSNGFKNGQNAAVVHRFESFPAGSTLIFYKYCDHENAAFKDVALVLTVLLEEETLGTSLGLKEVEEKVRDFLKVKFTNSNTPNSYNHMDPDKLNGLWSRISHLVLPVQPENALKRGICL
Chain of Follistatin-related protein 3 (Homo sapiens) (O95633 whole entry, looked up): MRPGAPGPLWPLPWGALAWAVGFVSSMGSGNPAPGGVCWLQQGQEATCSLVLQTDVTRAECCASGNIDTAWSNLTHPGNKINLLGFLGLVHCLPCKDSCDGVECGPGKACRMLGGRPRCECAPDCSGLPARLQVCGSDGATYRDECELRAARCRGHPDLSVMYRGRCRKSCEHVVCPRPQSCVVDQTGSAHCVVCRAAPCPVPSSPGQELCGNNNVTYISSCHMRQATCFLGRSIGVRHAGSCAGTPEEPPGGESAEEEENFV
Chain of Dickkopf-related protein 1 (Homo sapiens) (O94907 whole entry, looked up): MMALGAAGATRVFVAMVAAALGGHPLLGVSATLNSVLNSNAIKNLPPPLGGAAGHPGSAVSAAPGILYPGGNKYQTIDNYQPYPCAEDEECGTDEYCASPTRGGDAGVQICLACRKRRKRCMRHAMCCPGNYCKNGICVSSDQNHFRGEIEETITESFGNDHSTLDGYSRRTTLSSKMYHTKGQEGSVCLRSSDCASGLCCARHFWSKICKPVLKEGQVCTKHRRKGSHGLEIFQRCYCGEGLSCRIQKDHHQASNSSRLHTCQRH
Chain of Left-right determination factor 2 (Homo sapiens) (O00292 whole entry, looked up): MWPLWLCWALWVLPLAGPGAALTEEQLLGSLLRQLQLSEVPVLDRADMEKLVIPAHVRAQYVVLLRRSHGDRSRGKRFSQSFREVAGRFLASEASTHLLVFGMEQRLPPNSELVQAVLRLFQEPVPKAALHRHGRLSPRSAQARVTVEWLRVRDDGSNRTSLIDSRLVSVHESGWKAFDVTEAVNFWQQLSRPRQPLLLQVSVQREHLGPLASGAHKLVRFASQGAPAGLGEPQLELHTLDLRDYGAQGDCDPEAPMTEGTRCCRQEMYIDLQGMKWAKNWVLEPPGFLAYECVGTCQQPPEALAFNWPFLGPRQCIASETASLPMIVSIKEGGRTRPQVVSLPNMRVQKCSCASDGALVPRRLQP
Chain of Epidermal growth factor receptor (Homo sapiens) (P00533 whole entry, looked up): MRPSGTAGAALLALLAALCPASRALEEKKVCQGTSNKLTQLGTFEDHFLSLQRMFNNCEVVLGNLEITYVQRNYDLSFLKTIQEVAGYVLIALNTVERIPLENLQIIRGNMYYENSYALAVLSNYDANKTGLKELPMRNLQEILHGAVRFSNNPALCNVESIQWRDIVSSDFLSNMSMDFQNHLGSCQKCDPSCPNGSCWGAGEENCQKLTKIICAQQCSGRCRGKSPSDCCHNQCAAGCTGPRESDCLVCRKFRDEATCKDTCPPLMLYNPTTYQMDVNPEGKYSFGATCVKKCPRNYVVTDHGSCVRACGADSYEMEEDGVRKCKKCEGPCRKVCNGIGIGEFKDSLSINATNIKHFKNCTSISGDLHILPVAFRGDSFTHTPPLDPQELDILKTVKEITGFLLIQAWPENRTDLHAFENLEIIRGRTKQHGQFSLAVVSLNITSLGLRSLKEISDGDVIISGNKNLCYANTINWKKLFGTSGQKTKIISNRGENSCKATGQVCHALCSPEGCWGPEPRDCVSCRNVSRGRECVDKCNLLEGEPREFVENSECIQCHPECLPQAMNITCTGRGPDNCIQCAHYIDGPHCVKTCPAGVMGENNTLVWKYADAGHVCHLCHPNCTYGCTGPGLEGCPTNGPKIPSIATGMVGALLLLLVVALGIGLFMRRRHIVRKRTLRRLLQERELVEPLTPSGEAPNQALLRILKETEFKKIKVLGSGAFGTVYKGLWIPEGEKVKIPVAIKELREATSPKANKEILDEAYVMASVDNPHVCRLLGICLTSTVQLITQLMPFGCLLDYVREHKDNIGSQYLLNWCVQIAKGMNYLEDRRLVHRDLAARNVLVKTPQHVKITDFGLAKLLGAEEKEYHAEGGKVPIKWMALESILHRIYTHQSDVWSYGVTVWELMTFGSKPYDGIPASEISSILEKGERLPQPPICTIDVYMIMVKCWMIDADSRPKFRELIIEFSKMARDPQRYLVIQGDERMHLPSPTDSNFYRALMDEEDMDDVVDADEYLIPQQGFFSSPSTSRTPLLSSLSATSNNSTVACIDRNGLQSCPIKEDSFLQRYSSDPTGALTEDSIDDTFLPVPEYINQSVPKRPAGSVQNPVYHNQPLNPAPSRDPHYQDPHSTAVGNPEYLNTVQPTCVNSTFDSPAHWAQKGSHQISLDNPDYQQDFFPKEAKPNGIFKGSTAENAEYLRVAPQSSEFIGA
Chain of Alpha-bungarotoxin (Bungarus multicinctus) (P60615 whole entry, looked up): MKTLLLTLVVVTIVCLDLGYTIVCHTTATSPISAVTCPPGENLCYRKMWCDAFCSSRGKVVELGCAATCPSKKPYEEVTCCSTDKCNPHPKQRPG
Chain of Fibroblast growth factor 10 (Homo sapiens) (O15520 whole entry, looked up): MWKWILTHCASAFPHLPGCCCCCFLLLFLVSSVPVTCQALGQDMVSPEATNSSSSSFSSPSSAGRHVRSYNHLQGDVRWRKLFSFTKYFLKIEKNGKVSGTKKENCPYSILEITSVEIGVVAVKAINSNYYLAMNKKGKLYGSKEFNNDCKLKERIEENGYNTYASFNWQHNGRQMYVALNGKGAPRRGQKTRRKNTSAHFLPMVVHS

On to `C=C(CCCC)C(=O)CC[C@H](OC(=O)c1cccnc1)c1ccccc1OCCO`, for which the composite z-score was 0.619 in assay [1]; -0.322 in [2]; 0.154 in assay [3]; 0.704 in assay [5]; -1.05 in assay [6]; -0.0934 in assay [7]. Also, the composite z-score in assay [8] was 0.12; in assay [9], 0.137; in assay [10] it was 1.1; in assay [11] it was -0.935; in assay [13], -0.154; in assay [14], -0.398. Further, the composite z-score in [15] is -0.95; in [16], -0.0758; in assay [17], -0.102; in assay [18], -0.136; in [19], -0.0529; in assay [20], -0.0583. Also, the z-score in assay [4] was -0.637 (inactive); in [12], -2.46.
As to `COCC(=C=CC[C@@H](O)c1ccccc1OCCO)C[C@@H](O)c1cc(Cl)cc(Cl)c1O`, the composite z-score in assay [1] is 0.781; in [2], -0.174; in [3], -0.607; in assay [5] it was 1.23; in assay [6], 1.28; in [7] it was 0.334. Besides, the composite z-score in assay [8] came to 1.23; in assay [9], 0.317; in assay [10], 0.495; in assay [11], 1.44; in assay [13] it was 0.635; in assay [14], 0.362. In addition, the composite z-score in assay [15] is -0.534; in assay [16], -0.126; in assay [17], -0.14; in assay [18], -0.0863; in [19], 0.704; in assay [20], 0.792. The z-score in assay [4] is -0.458 (inactive); in [12], -2.21.
Turning to `C=CCNC(=O)[C@H]1[C@@H]2C(=O)O[C@@H](c3ccccc3)[C@@H](c3ccccc3)N2[C@@H](c2ccc(OCCO)cc2)[C@]12C(=O)Nc1ccc(C#CC3=CCCCC3)cc12`, the composite z-score in assay [1] is 1.25; in assay [2], -0.488; in assay [3] it was 0.171; in [5], 0.929; in assay [6] it was 1.05; in [7], 0.293. Moreover, the composite z-score in assay [8] was found to be 0.881; in assay [9], 0.183; in [10] it was 0.543; in assay [11], 1.4; in [13], 0.477; in assay [14], 0.508. In addition, the composite z-score is -0.36 in assay [15]; 0.0101 in [16]; 0.13 in assay [17]; -0.143 in assay [18]; 1.26 in assay [19]; 1.11 in assay [20]. The figures for the z-score in assay [4] and in assay [12] were -1.24 (inactive) and -2.4, respectively.
Consider `CN1C(=O)C2C=CC(C(O)c3cc(C(F)(F)F)cc(C(F)(F)F)c3)N(N3CCCCC3)C2C1=O` (stereo not given), for which the composite z-score in [1] was 0.567; in [2], 0.853; in assay [3], 1.01; in [5], 0.246; in assay [6] it was -0.0883; in assay [7], -0.448. In addition, the composite z-score in assay [8] was 0.0198; in assay [9], -0.722; in [10], 0.291; in assay [11] it was 1.24; in assay [13], -0.599; in assay [14] it was 1.34. Also, the composite z-score in [15] turned out to be 0.769; in [16], 0.0775; in assay [17], 0.42; in assay [18], 1.15; in [19], 0.287; in [20] it was 0.49. In addition, the z-score is 0.139 (inactive) in [4] and -0.353 in assay [12].
Consider `CN1C(=O)C2C=CC(C(O)c3cccs3)N(Nc3ccccc3)C2C1=O` (stereo not given), for which the composite z-score in assay [1] was found to be 0.748; in assay [2], 0.168; in assay [3], 0.272; in assay [5], 0.765; in assay [6], 0.0802; in assay [7] it was 0.007. Besides, the composite z-score in [8] was 0.174; in [9], -0.0478; in [10] it was 0.693; in [11], 0.548; in [13] it was 0.0032; in [14], 0.041. Moreover, the composite z-score in [15] was -0.591; in [16], 0.211; in assay [17], 0.265; in assay [18], 0.0924; in assay [19], 0.558; in [20] it was 0.336. Further, the values for the z-score in assay [4] and in assay [12] were 1.46 (inactive) and -0.304, respectively.
As to `CCOC(=O)[C@H]1C/C=C/C[C@H](C(=O)OCC)C(=O)O[C@H]2[C@@H](OC)O[C@H](CO)[C@@H](OC(=O)Nc3cccc(F)c3)[C@@H]2OC1=O`, the composite z-score is 1.39 in assay [1]; -0.438 in assay [2]; -0.174 in [3]; 0.687 in assay [5]; 0.327 in assay [6]; -0.226 in assay [7]. In addition, the composite z-score in assay [8] is -0.0088; in assay [9], 0.254; in assay [10], 0.519; in assay [11] it was 1.14; in assay [13], -0.169; in [14], -0.192. Moreover, the composite z-score in [15] was -0.273; in assay [16], -0.0243; in assay [17], 0.0818; in assay [18] it was 1.93; in assay [19], 0.556; in [20], 0.729. For the same molecule, the figures for the z-score in assay [4] and in assay [12] were 0.68 (inactive) and -3.56, respectively.
